Measured values reported in PubChem BioAssay.
Calls of active or inactive are those of the source. How the calls were made is not given here.

Each molecule was assayed on Aerobactin synthetase IucA (Klebsiella pneumoniae, hypervirulent) (assay: biochemical IucA inhibition screen of LOPAC library by absorbance (AID 1346212;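 further: 100% = no compound wells and 0% = no enzyme wells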)). Settings: IucA enzyme assay, absorbance (OD) readout; hits give low values;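 tested at 8 µM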.

Structure (SMILES)	remaining activity
CN1CC[C@]2(CCN3CCc4c(oc5ccccc45)[C@@H]3C2)N(C)C1=O	109% (inactive)
C[C@]12CC[C@@H]3c4ccc(O)cc4CC[C@H]3[C@@H]1CCC2=O	103% (inactive)
NC1(C(=O)O)CCc2cc(C(=O)O)ccc21 (centres undefined)	110% (inactive)
C[C@@H](NC(=O)/C(C#N)=C/c1ccc(O)c(O)c1)c1ccccc1	97.8% (inactive)
CC1=C(C(=O)O)N2C(=O)[C@@H](NC(=O)[C@H](N)c3ccccc3)[C@H]2SC1	118% (inactive)
Cc1nc(N=Nc2cc(S(=O)(=O)O)c3cc([N+](=O)[O-])cc(S(=O)(=O)O)c3c2)c(COP(=O)(O)O)c(C=O)c1O	118% (inactive)
NCCS(=O)O	101% (inactive)
N[C@@H](COP(=O)(O)O)C(=O)O	124% (inactive)
CCCCC#Cc1nc(N)c2ncn([C@@H]3O[C@H](C(=O)NCC)[C@@H](O)[C@H]3O)c2n1	96.4% (inactive)
CC(=O)[C@H]1CC[C@H]2[C@@H]3CCC4=CC(=O)CC[C@]4(C)[C@H]3CC[C@]12C	123% (inactive)
CN1CCc2ccccc2Cc2[nH]c3ccccc3c2CC1	107% (inactive)
C#CCN1C(C)=C(C(=O)OC)C(c2cccc([N+](=O)[O-])c2)C(C(=O)OCC)=C1C (centres undefined)	112% (inactive)
CC(=O)O[C@]1(C(C)=O)CC[C@H]2[C@@H]3C=C(Cl)C4=CC(=O)[C@@H]5C[C@@H]5[C@]4(C)[C@H]3CC[C@@]21C	95.7% (inactive)
Nc1c(S(=O)(=O)O)cc(Nc2ccc(Nc3nc(Cl)nc(Nc4cccc(S(=O)(=O)O)c4)n3)c(S(=O)(=O)O)c2)c2c1C(=O)c1ccccc1C2=O	100% (inactive)
